From PubChem
An excerpt weighted towards active compounds, which were near 5.4% of everything screened.
FMDV inh: High Throughput Screening for Foot and Mouth Disease Virus Antivirals; FMDV antiviral cell-based qHTS; Potency, µM (doses to about 57.9 µM), for the others: at the top dose activity change, negative = inhibition, usual class: inhibitors; 410,000 tested, 1.2% active; AID 1159524, 2015; calls by dose curve; tested in HEK293T cells; further: read-out not given here; nearly all actives have a fitted effect of over 45% in size
Vaccinia mCherry: qHTS for Stage-Specific Inhibitors of Vaccinia Orthopoxvirus: mCherry Reporter Primary qHTS; Vaccinia virus mCherry reporter infection, fluorescence; Potency, µM (top dose mostly 36.5 µM), inactives show top-dose activity change, negative = inhibition, actives largely listed as inhibitors; 310,000 tested, 0.63% active; AID 720579, 2013; calls by dose curve; tested in A549 cells; further: nearly all actives have a fitted effect of over 35% in size
Marburg entry inh: qHTS for inhibitors of binding or entry into cells for Marburg Virus. Marburg virus pseudotyped entry inhibition, cell reporter. Potency, µM (highest dose often 37.8 µM), inactives show top-dose activity change, negative = inhibition, usual class: inhibitors. 300,000 tested, 1.8% active. AID 540276, 2011; calls by dose curve; tested in HEK293 cells
Lassa entry inh: qHTS for Inhibitors of binding or entry into cells for Lassa Virus. Potency, µM (doses to about 37.9 µM), for the others: top-dose activity change, negative = inhibition, actives largely listed as inhibitors. 300,000 tested, 1.2% active. Lassa virus pseudotype entry inhibition, cell reporter; calls by dose curve; tested in HEK293 cells; further: nearly all actives have a fitted effect of over 50% in size
Sm TGR block: qHTS Assay for the Inhibitors of Schistosoma Mansoni Peroxiredoxins; Schistosoma mansoni thioredoxin glutathione reductase (TGR), Q962Y6; purified TGR, DTNB reduction, TNB absorbance 405 nm; Potency, µM (doses to about 114 µM), for the others: at the top dose activity change, negative = inhibition, most hits filed as inhibitors; 360,000 tested, 3% active; AID 485364, 2010; active means well fitted inhibition curve with a large enough effect; inconclusive means small, poorly fitted or top-dose-only effect; inactive means no such curve, though single readings can be large or run the other way; further: nearly all actives have a fitted effect of over 60% in size
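TGR 20 nM + NADPH 100 uM (dispensed conc.), cpd preinc 15 min RT; start with NADPH (500 uM addition) then DTNB (15 mM addition). Kinetic TNB absorbance, 405 nm filter. Four-parameter Hill fit across titration.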
VACV Venus inh: qHTS for Stage-Specific Inhibitors of Vaccinia Orthopoxvirus: Venus Reporter Primary qHTS; Vaccinia virus Venus reporter expression, fluorescence; Potency, µM (doses to about 36.5 µM), inactives show at the top dose activity change, negative = inhibition, actives largely listed as inhibitors; 330,000 tested, 0.46% active; calls by dose curve; tested in A549 cells; further: nearly all actives have a fitted effect of over 30% in size
Numbers without * were called inactive; i = inactive; ? = inconclusive; nt = no result shown; ! = not active in a repeat; [ ] = remark or other dose. On the % scale 0 is the no-effect control and ±100 the full control effect; potency means the concentration at half of the fitted maximal effect.

SMILES	FMDV inh	Vaccinia mCherry	Marburg entry inh	Lassa entry inh	Sm TGR block	VACV Venus inh
Cc1nnc(SCC2=C(C(=O)O)N3C(=O)C(NC(=O)Cn4ncc(Cl)c4C)C3SC2)s1 (stereo not drawn)	5%	i	13%[46.1 µM]	-1%[46.1 µM]	3.2µM*	-8%
O=C(CSc1c2c(nc3cc(Cl)ccc13)CCCC2)NCCN1CCOCC1	?	i	?	13%[46.1 µM]	-5%	-13%
COc1cccc(-c2cc(C(=O)N3CCN(C(=O)c4ccco4)CC3)on2)c1	-2%	-1%	-14%[46.1 µM]	28%[46.1 µM]	-32%	-19%
Cc1ccc(C(=O)CNc2cccc([N+](=O)[O-])c2)cc1	58%	-19%	0%[46.1 µM]	8%	6%	-5%
Cc1ccc(-n2nc(C)c3c(C)cc(=O)n(CC(=O)N4CCCc5ccccc54)c32)cc1	-4%	-1%	nt	-1%[46.1 µM]	-7%	1%
c1ccc2c(c1)c1ccccc1n1c(-c3ccc4c(c3)OCO4)nnc21	25µM*	1%	4%	2%	-26%	3%
Cc1c(N2C(=O)/C(=C/C3CC=CCC3)SC2=S)c(=O)n(-c2ccccc2)n1C (stereo not drawn)	18µM*	-12%	?	?	7.9µM*	-24%
CCOc1ccc(NC(=O)CC2C(=O)N(c3ccc(OC)cc3)C(=O)N2CCc2cccs2)cc1 (stereo not drawn)	5%	-17%	?	7.3µM*	6%	-10%
COc1ccc(CNc2cc(NCCCO)c([N+](=O)[O-])c3nonc23)cc1	-30%	-10%	?	-7%[46.1 µM]	22µM*	?
Fc1ccc(CCNc2ncnc3[nH]ncc23)cc1	-9%	?	-20%	-9%	nt	-19%
COC(=O)c1ccc(C2c3c(-c4ccccc4O)n[nH]c3C(=O)N2Cc2cccnc2)cc1 (stereo not drawn)	9%	-5%	15%[46.1 µM]	?	-4%	-6%
CCOC(=O)C1=C(C)NC(=O)NC1c1ccc(-c2ccc(F)cc2)o1 (stereo not drawn)	-20%	-5%	-3%[46.1 µM]	nt	25µM*	-10%
C=CCc1ccc(OCC(O)CN2CCC(Cc3ccccc3)CC2)c(OC)c1 (stereo not drawn)	-18%	nt	?	13µM*	50µM*	?
CC(C)(CO)CNC(=O)CC1C(=O)NCCN1CC(c1ccccc1)c1ccccc1 (stereo not drawn)	1%	-1%	-12%[46.1 µM]	-8%[46.1 µM]	?	-5%
Cn1ncc(S(=O)(=O)Cc2ccccc2)c(Cl)c1=O	-68%	i	2%[46.1 µM]	12%	0.16µM*	-4%
C=C(C)Cn1c(=O)c2c(nc3n2CCN3c2cccc(Cl)c2C)n(C)c1=O	22µM*	nt	4%	-11%	8%	nt
COc1ccc(CCC(=O)NNC(=O)Nc2ccc(C(C)=O)cc2)cc1	24%	-7%	6%	0.71µM*	-20%	-10%
CCCCCCCCCCCCCCCC[n+]1ccccc1	16µM*!	13µM*!	?	?	nt	14µM*!
Cc1ccc(NC(=O)Nc2cn(CC(C)C)c(=O)c3ccccc23)cc1N(C)C	-4%	-5%	nt	2%[46.1 µM]	-15%	-6%
Clc1ccc2nc(-c3ccncc3)cc(-c3ccccc3)c2c1	?	-19%	-4%	6%	-2%	-18%
COc1cccc(NC(=O)CSc2ncc(S(=O)(=O)c3ccc(C)c(C)c3)c(=O)[nH]2)c1	-21%	8%	29%[46.1 µM]	nt	10%	5%
O=C(c1ccc(Cl)cc1)C1C2C(=O)N(c3ccccc3)C(=O)C2C2CCCN21 (stereo not drawn)	-7%	i	3%	25%	?	-5%
CCN(c1ccc(OC)cc1)S(=O)(=O)c1ccc2[nH]c3c(c2c1)CCCCC3	?	?	nt	?	-7%	?
Cn1cnc(S(=O)(=O)N2CCC(C(=O)N3CCN(c4cccc(C(F)(F)F)c4)CC3)CC2)c1	-4%	i	nt	-3%[46.1 µM]	2%	-6%
COCc1c(C(=O)NC2CCCC2)cnn1-c1nccc(-c2ccco2)n1	18%	-14%	nt	nt	nt	-9%
SMILES	FMDV inh	Vaccinia mCherry	Marburg entry inh	Lassa entry inh	Sm TGR block	VACV Venus inh
Nc1cc2c(cc1O)CCCC2	4%	-17%	-4%[46.1 µM]	-1%	40µM*	15%
COc1ccc(S(=O)(=O)Nc2cc3c4c(oc3c3ccccc23)CCCC4=O)cc1	1%	?	?	7.1µM*	-24%	?
CCOc1ccc(C(=O)c2cn(CC(=O)Nc3ccc(C)c(C)c3)c3ccc(OCC)cc3c2=O)cc1	0%	-13%	1%[46.1 µM]	1%[46.1 µM]	1%	-11%
CC12CC[C@H]3[C@@H](CCC4(O)C[C@H](O)CCC34/C=N/NC(=O)c3ccc(O)cc3)C1(O)CCC2C1=CC(=O)OC1 (stereo partly drawn)	-21%	nt	nt	nt	-13%	nt
O=C(CNC(=O)c1ccccc1)N/N=C/c1ccc([N+](=O)[O-])s1	5%	10µM*	?	-29%	?	10µM*
CCCCOc1ccc(CNC(=O)Cc2ccc(NC(=O)N3CCSc4ncccc43)cc2)cc1	?	-11%	nt	?	-6%	-7%
O=C(CCc1nc2cccnc2n1Cc1ccccc1)NCc1cccc(Cl)c1	-9%	-10%	?	-6%[46.1 µM]	-4%	-11%
COCC(=O)Nc1cc(C(=O)N2CCCOc3c(cccc3OC)C2)c2c(c1)nc(C1CCC1)n2C	-3%	-9%	nt	nt	nt	-11%
O=C(Nc1sc2c(c1C(=O)Nc1ccc(Cl)cc1)CCCC2)c1cccs1	?	13µM*	nt	-1%[46.1 µM]	0%	?
O=c1c(/C=N/Nc2ccccc2)c(Sc2nnnn2-c2ccccc2)nc2ccccn12	102%	nt	-10%	6%	?	nt
CC(C)c1ccc(S(=O)(=O)N2CCN(CC(=O)c3ccc(O)c(O)c3)CC2)cc1	nt	nt	nt	nt	25µM*	nt
CC1CC(C)CN(C(=O)c2cccc(S(=O)(=O)N(C)c3ccccc3)c2)C1 (stereo not drawn)	0%	i	?	?	1%	-12%
CCOc1cc(/C=C2/C(=O)ON=C2C)ccc1OCc1ccc(F)cc1	22%	-8%	?	-17%	0%	-14%
Nc1ccccc1SCC1CSc2nc3ccccc3c(=O)n21 (stereo not drawn)	-11%	nt	nt	nt	-2%	nt
CCn1c(C)c2c(C)nnc(C)c2c1C	-10%	-19%[1.46 µM]	8%	8%	45µM*	-4%
Cc1noc(-c2ccc(-c3noc(-c4ccc(F)cc4)n3)cc2)n1	-8%	-12%	nt	5%[46.1 µM]	0%	-5%
Cc1ccc(NCCC(=O)c2cccs2)cc1Cl	18%	-2%	?	12%	4µM*	-10%
CN(C)c1ccc(CN(C(=O)c2cc3ccccc3oc2=O)C2CCS(=O)(=O)C2)cc1 (stereo not drawn)	41%	nt	nt	nt	-5%	nt
COc1cccc2[nH]c3c(N4CCCCC4)ncnc3c12	2%	-25%	10%	15%	0%	-19%
Cc1ccc(S(=O)(=O)N2CCC(C(=O)N[C@@H](Cc3ccccc3)C(=O)O)CC2)cc1	9%	nt	?	6%	79µM*	nt
CCn1c(/C=C2\C(=O)Nc3ccccc32)nc2ccccc2c1=O	22µM*	-29%	?	?	6%	-18%
OC1CCC(Br)CC1C1NC2=C(CCCC2)S1 (stereo not drawn)	nt	nt	11%	nt	nt	nt
CC(=O)Nc1cccc(NC(=O)CSc2ncc(-c3ccc(Cl)cc3)n2Cc2ccco2)c1	14µM*	?	?	?	-19%	?
